Results: PubChem BioAssay (NCATS)
Values joined by “and” are separate entries in the source; they are usually repeats but may differ in a detail not shown here. Equal entries are not always repeated. Records with an inconclusive call do not appear. Active and inactive are the calls of the source. Unless noted, calls follow the shape of the dose curve; as a rule, active = well fitted curve in the direction sought with a large enough effect; inconclusive = small, poorly fitted or top-dose-only effect, or another doubt; inactive = no such curve, though single readings can be large; an effect the other way counts as inactive or inconclusive.

Columns and labels:
[1] = qHTS Assay for Identifying Gametocytocidal Compounds (AID 743244);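 also: % is scaled to controls: 0 for no effect and ±100 for the full control effect; actives lower the fluorescent signal which means gametocytes are killed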; conditions: P. falciparum 3D7 stage III-V gametocytes, alamarBlue, 72 h; max response: stronger effect = lower value
Outline: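 P. falciparum 3D7 stage III–V gametocytes (20,000 cells/well) were exposed to compounds for 72 h at 37 °C, 5% CO2. AlamarBlue was then added for 24 h; decreased resorufin fluorescence (Ex 525/Em 598 nm) indicated loss of viability.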

[2] = qHTS assay for measurement of the activity of small molecule inhibitors on Zika virus induced Caspase-3 activity in human iPSC derived neural progenitor cells (hNPCs) (AID 1224857); also: % of control where 0% means no effect; nearly all actives have a fitted effect of over 65% in size
Outline: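 hNPCs seeded 350 cells/well, cultured 16–20 h; compounds added 1 h before ZIKV (2 FFU/cell), 37 C 6 h. Caspase-Glo 3/7 luminescence after 30 min RT; % inhibition from induction scaled to uninfected (0%) and infected (100%) wells.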

[3] = qHTS assay for measurement of the activity of small molecule inhibitors on Zika virus induced Caspase-3 activity in human astrocytoma cells (AID 1224859);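 also: plate controls were ZIKV-infected untreated cells for no effect and uninfected cells for full effect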
Outline: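 Luminescence read-out (Caspase-Glo 3/7, 30 min RT) of caspase activity in SNB-19 cells infected 6 h with ZIKV, 2 FFU/cell, after 1 h compound pretreatment; % inhibition from induction normalised to uninfected (0%) and infected (100%) wells.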

[4] = qHTS assay to identify small molecule inhibitors of chordoma cells - UCH-1 (AID 1259355); also: % is scaled to controls: 0 for no effect and ±100 for the full control effect; nearly all actives have a fitted effect of over 55% in size
Outline: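 Luminescent ATP read-out (CellTiter-Glo, 30min at room temperature) measured viability of UCH-1 cells exposed for 48hr to test drugs at 15 concentrations, co-dosed with a five-agent combination of auranofin, camptothecin, doxorubicin, rubitecan and topotecan.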

[5] = qHTS assay to identify small molecule inhibitors of chordoma cells - UCH-2 (AID 1259356); also: % is scaled to controls: 0 for no effect and ±100 for the full control effect
[6] = qHTS profiling for inhibitors of Plasmodium falciparum (3D7) proliferation (AID 743322; call rule not given here;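 also: infected erythrocytes exposed to compound for 72 h before lysis; 100% = DMSO vehicle wells and 0% = 0.29 µM artemisinin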); conditions: P. falciparum 3D7 proliferation; at 28.7 µM (top of the series)
Outline: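 Erythrocytes infected with P. falciparum (0.3% parasitemia, 2.5% hematocrit) incubated with compounds 72 h at 37 C, 5% CO2. Lysis with saponin/Triton buffer containing SYBR Green I, overnight at room temperature in the dark; DNA fluorescence (485/535 nm) normalised to 0.29 uM artemisinin and DMSO.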

[7] = qHTS profiling for inhibitors of Plasmodium falciparum (DD2) proliferation (AID 743323; call rule not given here); conditions: lower = more inhibition; at 28.7 µM (top of the series)
Outline: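 Parasite proliferation measured via DNA-dye fluorescence, as uninfected erythrocytes lack DNA. Cultures at 0.3% parasitemia and 2.5% hematocrit incubated 72 h with compound; signal scaled between vehicle and 0.29 uM artemisinin wells.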

[8] = qHTS profiling for inhibitors of Plasmodium falciparum (HB3) proliferation (AID 743324); conditions: Plasmodium falciparum HB3 blood-stage proliferation; at 28.7 µM (top of the series);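 also: 100% = DMSO vehicle wells and 0% = artemisinin-treated control wells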
Outline: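 P. falciparum HB3 grown in erythrocytes (0.3% parasitemia, 2.5% hematocrit final) with compound for 72 h at 37 C, 5% CO2. Parasite DNA detected by SYBR Green after saponin/triton lysis overnight; normalized to 0.29 uM artemisinin and DMSO.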

[9] = target: Peroxisome proliferator-activated receptor alpha (Homo sapiens) (UniProt Q07869); experiment: qHTS assay for small molecule agonists of the peroxisome proliferator-activated receptor alpha (PPARalpha) signaling pathway (AID 651778); conditions: PathHunter PPARalpha complementation, chemiluminescence, 6 h; stronger effect = higher value; also: % of control where 0% means no effect
Outline: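 Cells plated at 2,000/well and held overnight at 37 C, 5% CO2, then compound added by pin tool for 6 hr; after PathHunter detection reagent and 60 min at room temperature, chemiluminescence from enzyme complementation was read.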

[10] = qHTS assay for small molecule agonists of the antioxidant response element (ARE) signaling pathway measured by Nrf2-dependant transcriptional activity (AID 720636; active = well fitted curve in the direction sought with a large enough effect in the repeat runs; an effect the other way counts as inactive or inconclusive;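 also: HepG2 cells with an ARE-driven luciferase reporter; % of control where 0% means no effect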)
Outline: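 First, ARE-luc HepG2 cells attached for 6 hr at 37 C in 1% dialyzed FBS medium. Next, compound or DMSO was added and incubated 16 hr. Finally, ONE-Glo reagent was added and luminescence measured after 30 min.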

[11] = qHTS assay for small molecule antagonists of the retinoid-related orphan receptor gamma (ROR-gamma) signaling pathway - cell viability counter screen (AID 720652; active = well fitted curve in the direction sought with a large enough effect in the repeat runs; an effect the other way counts as inactive or inconclusive;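 also: CHO reporter cells with doxycycline-induced ROR-gamma expression; compound exposure lasted 16 hr before ATP read; % is scaled to controls: 0 for no effect and ±100 for the full control effect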)
Outline: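 CHO cells carrying TET-inducible ROR and RORE-luciferase reporter, plated 5 hr, then dosed with compound plus doxycycline. After 16 hr at 37 C, viability read as intracellular ATP by CellTiter-Glo luminescence.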

[12] = qHTS assay for small molecule agonists of the antioxidant response element (ARE) signaling pathway measured by Nrf2-dependant transcriptional activity - cell viability counter screen (AID 720653; active = well fitted curve in the direction sought with a large enough effect in the repeat runs; an effect the other way counts as inactive or inconclusive; also: % is scaled to controls: 0 for no effect and ±100 for the full control effect); conditions: ARE-bla HepG2 viability, CellTiter-Glo ATP luminescence, 16 h; stronger effect = lower value
Outline: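 ARE-bla HepG2 cells (2,000/well) rested 5 hrs at 37C/5% CO2, then exposed to compounds in DMSO for 16 hrs. Viability was read in the same wells as intracellular ATP by luminescence, 30 min at room temperature after reagent addition.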

[13] = qHTS assay for cell viability of HEK293 cells (AID 743288); conditions: ATP luminescence (CellTiter-Glo), 18 h, stronger effect = lower value; also: % is scaled to controls: 0 for no effect and ±100 for the full control effect; nearly all actives have a fitted effect of over 50% in size
Outline: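 Total intracellular ATP, measured with a luciferase-coupled reagent, indicates the number of viable HEK293 cells. Exposure to test chemicals lasts 18 h at 37 C in 1,536-well format at 2,000 cells/well.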

[14] = qHTS assay for cell viability of the p53RE-bla HCT-116 cell line (AID 743292); also: % is scaled to controls: 0 for no effect and ±100 for the full control effect; nearly all actives have a fitted effect of over 55% in size
Outline: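 Quantitative high-throughput format: compounds in DMSO were pinned onto p53RE-bla HCT-116 cells (4,000/well) and incubated 16 h at 37 C. Total intracellular ATP, read by CellTiter-Glo luminescence, reflects viable cell number.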

Sequence of Peroxisome proliferator-activated receptor alpha (Homo sapiens) (Q07869 whole entry, looked up): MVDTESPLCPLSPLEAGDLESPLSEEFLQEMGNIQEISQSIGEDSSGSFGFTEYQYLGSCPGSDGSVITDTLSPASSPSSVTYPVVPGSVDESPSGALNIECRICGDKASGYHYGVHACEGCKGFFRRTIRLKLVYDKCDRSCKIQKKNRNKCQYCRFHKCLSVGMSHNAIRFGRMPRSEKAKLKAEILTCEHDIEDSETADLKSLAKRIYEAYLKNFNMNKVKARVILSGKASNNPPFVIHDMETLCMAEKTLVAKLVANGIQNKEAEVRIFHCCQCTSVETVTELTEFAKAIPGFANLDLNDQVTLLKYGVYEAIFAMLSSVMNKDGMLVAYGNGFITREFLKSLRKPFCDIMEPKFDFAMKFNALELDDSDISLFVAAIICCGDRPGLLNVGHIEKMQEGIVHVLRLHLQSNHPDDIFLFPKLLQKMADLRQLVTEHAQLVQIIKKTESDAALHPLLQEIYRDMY

CC(=O)Nc1ccc(OCCOCCOc2ccc(NC(C)=O)cc2)cc1
inactive: max response [1] 1.8% | outcome [2] | outcome [3] | outcome [4] | outcome [5]

CC(=O)N(CC(O)CO)c1c(I)c(C(=O)NCC(O)CO)c(I)c(C(=O)NCC(O)CO)c1I (stereo not drawn)
inactive: max response [1] -11.4% | outcome [2] | outcome [3] | outcome [4] | outcome [5]

Nc1ncnc2c1ncn2[C@@H]1O[C@H](COP(=O)(O)O)[C@@H](O)[C@H]1O
inactive: max response [1] -1.97% | outcome [2] | outcome [3] | outcome [4] | outcome [5]

O=C(O)CCC(=O)O
inactive: max response [1] 4.69% | outcome [2] | outcome [3] | outcome [4] | outcome [5]

CC(C(=O)O)c1ccc2c(c1)Cc1cccnc1O2 (stereo not drawn)
inactive: max response [1] -8.08% | outcome [2] | outcome [3] | outcome [4] | outcome [5]

C[C@@H]1O[C@@H](OC[C@H]2O[C@@H](Oc3c(-c4ccc(O)c(O)c4)oc4cc(O)cc(O)c4c3=O)[C@H](O)[C@@H](O)[C@@H]2O)[C@H](O)[C@H](O)[C@H]1O
inactive: max response [1] 3.71% | outcome [2] | outcome [3] | outcome [4]

CN[C@@H]1[C@@H](O)[C@@H](O[C@@H]2[C@H](O)[C@H](O[C@H]3OC(CN)=CC[C@H]3N)[C@@H](N)C[C@H]2N)OCC1(C)O (stereo partly drawn)
inactive: max response [1] -9.46% | outcome [2] | outcome [3] | outcome [4]

CC(=O)N[C@@H](CC(C)C)C(=O)O
inactive: max response [1] -15.3% | outcome [2] | outcome [3] | outcome [4]

CCN(CC)CCOC(=O)C(c1ccccc1)c1ccccc1
inactive: max response [1] -5.96% | outcome [2] | outcome [3] | outcome [4]

CCOC(=O)c1cccnc1
inactive: max response [1] 2.39% | outcome [2] | outcome [3] | outcome [4]

O=C1c2ccccc2S(=O)(=O)N1CCCCN1CCN(c2ncccn2)CC1
inactive: max response [1] -4.4% | outcome [2] | outcome [3] | outcome [4]

CCOc1ccccc1O[C@H](c1ccccc1)[C@H]1CNCCO1
inactive: outcome [2] | outcome [3] | outcome [4]
63.9%: activity, percent of control [7]
89.6%: remaining parasite growth % (stronger effect = lower value) [6]
47.7%: remaining proliferation (% of control), lower = more inhibition [8]

CNCc1ccccc1
inactive: max response [1] 8.64% | outcome [2] | outcome [3] | outcome [4]

O=C(NCN1CCOCC1)c1cnccn1
inactive: max response [1] -4.94% | outcome [2] | outcome [3] | outcome [4]

Cc1cc(C)nc(NS(=O)(=O)c2ccc(N)cc2)n1
inactive: max response [9] -5.72% and -2.38% | outcome [10] | outcome [11] | max response [12] -4.69% and 1.65% | max response [1] -2.99% | max response [13] 2.28% and -2.43% | outcome [14] | outcome [2] | outcome [3] | outcome [4]
